Records with an inconclusive call do not appear. Some structures have more than one record in an assay (separate samples or runs), and their calls can disagree. Active and inactive are the calls of the source. How the source made its calls: active means hit-call score of the fitted dose curve at least 0.9, where 1 is the maximum; inconclusive means response in the unintended direction; inactive means score below 0.9.
target: Estrogen receptor beta (Homo sapiens) (UniProt Q92731); assay: OT_ER_ERbERb_0480: Odyssey Thera (OT) 8-hour HEK293T Protein-Complementation Assay for Estrogen Receptor-beta/-beta Homodimer (AID 2283357);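 further: active means signal gain over DMSO baseline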
Sequence (Q92731 whole entry, looked up, the tested form may be a part): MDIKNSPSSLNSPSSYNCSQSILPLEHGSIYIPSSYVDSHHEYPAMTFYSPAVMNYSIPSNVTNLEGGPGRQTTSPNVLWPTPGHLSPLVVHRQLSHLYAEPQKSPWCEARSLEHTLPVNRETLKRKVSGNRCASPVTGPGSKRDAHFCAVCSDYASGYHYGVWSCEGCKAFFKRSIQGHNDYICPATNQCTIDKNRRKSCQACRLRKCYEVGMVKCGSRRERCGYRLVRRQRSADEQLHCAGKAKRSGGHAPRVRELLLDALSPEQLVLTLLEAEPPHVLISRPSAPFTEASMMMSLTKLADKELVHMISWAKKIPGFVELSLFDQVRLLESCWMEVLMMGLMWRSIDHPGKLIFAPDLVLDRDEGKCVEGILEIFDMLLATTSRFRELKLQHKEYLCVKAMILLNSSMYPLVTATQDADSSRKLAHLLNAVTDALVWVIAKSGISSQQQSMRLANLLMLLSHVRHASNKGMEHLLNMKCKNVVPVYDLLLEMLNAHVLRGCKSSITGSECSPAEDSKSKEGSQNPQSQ
Outline: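 ER-beta LBD homodimer PCA stably expressed in HEK293T; 8 h compound exposure, then formaldehyde fixation and Draq5 staining. Gain in nuclear/cytoplasmic fluorescence intensity versus DMSO vehicle, read on laser scanning cytometer.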

SMILES | outcome | AC50
CNC(=O)Oc1cccc(N=CN(C)C)c1 | inactive | 
OCCOc1ccccc1 | inactive | 
O=C1c2ccccc2C(=O)N1SC(Cl)(Cl)Cl | inactive | 
CCCN(CCOc1c(Cl)cc(Cl)cc1Cl)C(=O)n1ccnc1 | inactive | 
O=[N+]([O-])c1c(Cl)c(Cl)c(Cl)c(Cl)c1Cl | inactive | 
O=C(Nc1ccccc1)Nc1cnns1 | inactive | 
ClC1C(Cl)C(Cl)C(Cl)C(Cl)C1Cl (centres undefined) | inactive | 50 µM (active)
CN1CSC(=S)N(C)C1 | inactive | 
CNC(=O)/C=C(\C)OP(=O)(OC)OC | inactive | 
N#CN | inactive | 
CCC(C)(NC(=O)c1cc(Cl)c(C)c(Cl)c1)C(=O)CCl (centres undefined) | inactive | 
CC(C)(C)C(O)C(Oc1ccc(Cl)cc1)n1cncn1 (centres undefined) |  | 67.3 µM (active)
CCc1ccc(C(=O)NN(C(=O)c2cc(C)cc(C)c2)C(C)(C)C)cc1 | inactive | 
CCOC1Oc2ccc(OS(C)(=O)=O)cc2C1(C)C (centres undefined) | inactive | 
CC1(c2ccc(Oc3ccccc3)cc2)OC(=O)N(Nc2ccccc2)C1=O (centres undefined) | inactive | 
O=[N+]([O-])/N=C1\NCCN1Cc1ccc(Cl)nc1 | inactive | 
CNC(=O)Oc1ccccc1OC(C)C | inactive | 
Oc1ccc(Cl)cc1Cc1ccccc1 |  | 12 µM (active)
O=C(NC(=O)c1c(F)cccc1F)Nc1ccc(OC(F)(F)C(F)OC(F)(F)F)c(Cl)c1 (centres undefined) | inactive | 
Clc1ccccc1-c1nnc(-c2ccccc2Cl)nn1 | inactive | 
CCC(C)Nc1c([N+](=O)[O-])cc(C(C)(C)C)cc1[N+](=O)[O-] (centres undefined) | inactive | 
CC(C)N(C(=O)COc1nnc(C(F)(F)F)s1)c1ccc(F)cc1 | inactive | 

target: Retinoic acid receptor alpha (Homo sapiens) (UniProt P10276); assay: NVS_NR_hRAR_Antagonist: NovaScreen (NVS) Nuclear Receptor Binding Assay for human Retinoic Acid Alpha Receptor Antagonism (RAR) (AID 2283358)
Sequence (P10276 whole entry, looked up): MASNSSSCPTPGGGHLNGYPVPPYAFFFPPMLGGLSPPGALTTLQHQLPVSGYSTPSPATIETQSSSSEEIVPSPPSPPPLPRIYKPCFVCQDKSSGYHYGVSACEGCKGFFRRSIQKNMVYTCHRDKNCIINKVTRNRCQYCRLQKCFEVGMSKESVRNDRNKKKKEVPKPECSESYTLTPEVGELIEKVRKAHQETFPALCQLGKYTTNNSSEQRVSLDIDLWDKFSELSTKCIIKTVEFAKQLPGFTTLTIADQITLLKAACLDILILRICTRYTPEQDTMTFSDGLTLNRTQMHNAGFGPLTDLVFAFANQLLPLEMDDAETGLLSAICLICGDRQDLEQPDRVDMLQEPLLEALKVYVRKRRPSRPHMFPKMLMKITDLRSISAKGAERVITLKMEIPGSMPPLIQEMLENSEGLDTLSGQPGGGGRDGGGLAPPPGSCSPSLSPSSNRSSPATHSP
Outline: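 RARalpha antagonism was read by TR-FRET as loss of binding signal versus DMSO, 2 h after chemical addition, in a biochemical format. Single-concentration duplicates (25 uM) were run first, and actives were retested in concentration series.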

SMILES | outcome
O=C1c2ccccc2C(=O)N1SC(Cl)(Cl)Cl | inactive
CCCN(CCOc1c(Cl)cc(Cl)cc1Cl)C(=O)n1ccnc1 | inactive
O=[N+]([O-])c1c(Cl)c(Cl)c(Cl)c(Cl)c1Cl | inactive
CC(C)(C)C(O)C(Oc1ccc(Cl)cc1)n1cncn1 (centres undefined) | inactive
CC1(c2ccc(Oc3ccccc3)cc2)OC(=O)N(Nc2ccccc2)C1=O (centres undefined) | inactive
O=[N+]([O-])/N=C1\NCCN1Cc1ccc(Cl)nc1 | inactive
Oc1ccc(Cl)cc1Cc1ccccc1 | inactive

target: PGR (gene 5241) (UniProt P06401); assay: NVS_NR_hPR: NovaScreen (NVS) Nuclear Receptor Binding Assay for human Progestron Receptor (PR) (AID 2283360);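 further: active means loss of bound radioligand signal versus DMSO baseline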
Sequence (P06401 whole entry, looked up): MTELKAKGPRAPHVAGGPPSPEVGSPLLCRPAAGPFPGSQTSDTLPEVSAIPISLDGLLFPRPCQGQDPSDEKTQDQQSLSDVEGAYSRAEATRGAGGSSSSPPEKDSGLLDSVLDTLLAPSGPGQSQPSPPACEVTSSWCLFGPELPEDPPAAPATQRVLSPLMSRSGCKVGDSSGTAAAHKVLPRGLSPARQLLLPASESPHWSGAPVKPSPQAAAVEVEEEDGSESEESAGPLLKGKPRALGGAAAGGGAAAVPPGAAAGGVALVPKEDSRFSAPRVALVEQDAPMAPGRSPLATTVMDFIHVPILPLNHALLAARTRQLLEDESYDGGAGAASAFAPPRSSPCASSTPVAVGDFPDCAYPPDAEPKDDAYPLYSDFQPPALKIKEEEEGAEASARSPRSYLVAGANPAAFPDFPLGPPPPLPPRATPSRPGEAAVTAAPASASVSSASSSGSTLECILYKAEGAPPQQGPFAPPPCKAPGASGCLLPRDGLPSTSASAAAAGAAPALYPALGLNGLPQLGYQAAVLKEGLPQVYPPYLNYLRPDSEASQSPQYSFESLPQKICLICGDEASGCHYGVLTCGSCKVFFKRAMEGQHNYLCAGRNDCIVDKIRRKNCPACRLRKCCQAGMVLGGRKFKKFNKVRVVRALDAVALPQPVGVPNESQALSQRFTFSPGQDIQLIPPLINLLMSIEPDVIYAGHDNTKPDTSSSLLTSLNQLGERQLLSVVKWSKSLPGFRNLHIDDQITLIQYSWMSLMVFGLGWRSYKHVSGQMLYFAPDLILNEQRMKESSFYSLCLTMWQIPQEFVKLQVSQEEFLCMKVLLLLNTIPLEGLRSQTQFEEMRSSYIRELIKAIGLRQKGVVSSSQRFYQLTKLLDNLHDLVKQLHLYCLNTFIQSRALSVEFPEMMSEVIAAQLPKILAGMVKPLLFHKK
Outline: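 T47D lysate; tritiated or iodinated radioligand; scintillation count at 18 h. DMSO = negative control/baseline. Primary: 25 uM, duplicate. Secondary: concentration series for actives.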

SMILES | outcome | AC50
CCCN(CCOc1c(Cl)cc(Cl)cc1Cl)C(=O)n1ccnc1 | inactive | 
ClC1C(Cl)C(Cl)C(Cl)C(Cl)C1Cl (centres undefined) | inactive | 
CC(C)(C)C(O)C(Oc1ccc(Cl)cc1)n1cncn1 (centres undefined) | inactive | 
Oc1ccc(Cl)cc1Cc1ccccc1 |  | 16.5 µM (active) [middle of 6 runs]

target: human Thyroid Receptor Alpha (TRa), THRA (gene 7067) (UniProt P10827); assay: NVS_NR_hTRa_Antagonist: NovaScreen (NVS) Nuclear Receptor Binding Assay for human Thyroid Receptor Alpha Antagonism (TRa) (AID 2283362);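 further: activity is loss of signal relative to DMSO baseline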
Sequence (P10827 whole entry, looked up): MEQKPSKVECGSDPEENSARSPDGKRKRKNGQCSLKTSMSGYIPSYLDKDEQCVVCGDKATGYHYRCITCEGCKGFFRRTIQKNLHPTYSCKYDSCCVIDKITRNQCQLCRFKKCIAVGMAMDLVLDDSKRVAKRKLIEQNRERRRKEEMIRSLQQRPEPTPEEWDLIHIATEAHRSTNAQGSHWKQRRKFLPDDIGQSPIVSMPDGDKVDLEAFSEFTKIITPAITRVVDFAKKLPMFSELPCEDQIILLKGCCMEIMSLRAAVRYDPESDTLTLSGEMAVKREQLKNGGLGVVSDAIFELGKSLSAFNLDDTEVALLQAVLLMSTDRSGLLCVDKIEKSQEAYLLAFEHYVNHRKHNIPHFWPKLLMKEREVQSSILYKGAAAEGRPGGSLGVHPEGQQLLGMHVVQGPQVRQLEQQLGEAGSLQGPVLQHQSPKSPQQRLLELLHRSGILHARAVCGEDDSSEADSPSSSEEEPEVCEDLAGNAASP
Outline: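 Chemicals were first screened in duplicate at 25 uM, then actives were retested in concentration series. Binding to the extracted receptor was measured 1 h after dosing by AlphaLISA chemiluminescence, with decreased signal versus DMSO scored as activity.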

SMILES | AC50 | outcome
CCCN(CCOc1c(Cl)cc(Cl)cc1Cl)C(=O)n1ccnc1 | 6.39 µM (active) | 
O=[N+]([O-])c1c(Cl)c(Cl)c(Cl)c(Cl)c1Cl |  | inactive
CC(C)(C)C(O)C(Oc1ccc(Cl)cc1)n1cncn1 (centres undefined) |  | inactive
O=[N+]([O-])/N=C1\NCCN1Cc1ccc(Cl)nc1 |  | inactive

target: Glucocorticoid receptor (Homo sapiens) (UniProt P04150); assay: NVS_NR_hGR: NovaScreen (NVS) Nuclear Receptor Binding Assay for human Glucocorticoid Receptor (GR) (AID 2283363)
Sequence (P04150 whole entry, looked up): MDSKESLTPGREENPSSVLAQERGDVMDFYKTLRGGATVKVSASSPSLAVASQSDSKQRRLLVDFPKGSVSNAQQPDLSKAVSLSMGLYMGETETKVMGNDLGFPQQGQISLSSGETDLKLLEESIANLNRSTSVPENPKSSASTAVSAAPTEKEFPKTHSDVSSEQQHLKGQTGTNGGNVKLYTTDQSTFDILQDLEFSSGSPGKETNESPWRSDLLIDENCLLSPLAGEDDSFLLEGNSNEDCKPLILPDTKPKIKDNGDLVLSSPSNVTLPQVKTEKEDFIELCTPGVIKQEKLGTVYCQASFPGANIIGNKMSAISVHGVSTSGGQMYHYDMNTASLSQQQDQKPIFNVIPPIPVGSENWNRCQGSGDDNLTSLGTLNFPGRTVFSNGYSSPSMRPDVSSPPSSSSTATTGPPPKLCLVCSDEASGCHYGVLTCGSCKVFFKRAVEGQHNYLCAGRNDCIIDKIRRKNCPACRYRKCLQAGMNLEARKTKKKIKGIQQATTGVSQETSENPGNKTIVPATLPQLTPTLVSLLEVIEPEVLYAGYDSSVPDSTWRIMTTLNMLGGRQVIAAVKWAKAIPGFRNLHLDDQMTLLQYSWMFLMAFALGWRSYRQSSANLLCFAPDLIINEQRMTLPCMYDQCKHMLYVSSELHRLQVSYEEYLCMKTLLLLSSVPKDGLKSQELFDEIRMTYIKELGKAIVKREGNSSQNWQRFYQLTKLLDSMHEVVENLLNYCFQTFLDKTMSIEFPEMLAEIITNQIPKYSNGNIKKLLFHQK
Outline: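 Compounds first tested in duplicate at 25 uM, actives followed up in concentration series. Binding to extracted GR protein measured as competitive radioligand displacement, filter scintillation read 16 h post-dosing, normalised to DMSO.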

SMILES | outcome
CCCN(CCOc1c(Cl)cc(Cl)cc1Cl)C(=O)n1ccnc1 | inactive
O=[N+]([O-])c1c(Cl)c(Cl)c(Cl)c(Cl)c1Cl | inactive
O=[N+]([O-])/N=C1\NCCN1Cc1ccc(Cl)nc1 | inactive

target: rat Androgen Receptor (AR), Ar (gene 24208) (UniProt P15207); assay: NVS_NR_rAR: NovaScreen (NVS) Nuclear Receptor Binding Assay for rat Androgen Receptor (AR) (AID 2283366)
Sequence (P15207 whole entry, looked up): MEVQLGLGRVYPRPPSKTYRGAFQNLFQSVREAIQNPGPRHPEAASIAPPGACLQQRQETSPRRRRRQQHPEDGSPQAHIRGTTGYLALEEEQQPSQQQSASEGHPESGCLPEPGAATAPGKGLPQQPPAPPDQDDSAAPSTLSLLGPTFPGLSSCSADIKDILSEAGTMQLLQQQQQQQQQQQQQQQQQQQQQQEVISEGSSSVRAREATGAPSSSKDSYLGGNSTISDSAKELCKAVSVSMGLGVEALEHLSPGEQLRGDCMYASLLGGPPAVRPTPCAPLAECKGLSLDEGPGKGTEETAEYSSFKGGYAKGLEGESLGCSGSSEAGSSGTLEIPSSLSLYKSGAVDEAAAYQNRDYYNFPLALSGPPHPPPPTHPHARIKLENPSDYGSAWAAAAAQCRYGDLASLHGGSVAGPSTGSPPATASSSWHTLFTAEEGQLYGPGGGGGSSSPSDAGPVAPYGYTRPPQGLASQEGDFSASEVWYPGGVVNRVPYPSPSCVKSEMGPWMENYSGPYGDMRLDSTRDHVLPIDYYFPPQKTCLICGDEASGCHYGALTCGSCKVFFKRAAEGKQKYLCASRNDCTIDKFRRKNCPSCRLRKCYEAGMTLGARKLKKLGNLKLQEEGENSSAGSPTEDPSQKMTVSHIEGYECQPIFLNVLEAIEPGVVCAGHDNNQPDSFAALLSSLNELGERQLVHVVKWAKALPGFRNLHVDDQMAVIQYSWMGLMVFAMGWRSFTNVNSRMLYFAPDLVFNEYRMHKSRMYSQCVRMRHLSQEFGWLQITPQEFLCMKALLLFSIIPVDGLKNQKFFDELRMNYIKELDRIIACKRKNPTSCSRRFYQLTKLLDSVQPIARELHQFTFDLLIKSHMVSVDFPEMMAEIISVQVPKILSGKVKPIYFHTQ
Outline: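 Actives from a duplicate single-concentration (25 uM) primary run went on to concentration series. Displacement of radioligand was counted by filtration and scintillation, 18 h post-dose, using prostate extracts from testosterone-pretreated rats, with DMSO as baseline.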

SMILES | outcome | AC50
O=[N+]([O-])c1c(Cl)c(Cl)c(Cl)c(Cl)c1Cl | inactive | 
O=[N+]([O-])/N=C1\NCCN1Cc1ccc(Cl)nc1 | inactive | 
Oc1ccc(Cl)cc1Cc1ccccc1 |  | 12.3 µM (active) [middle of 6 runs]
